Test results published in ChEMBL document CHEMBL3433997, “St. Jude Leishmania screening dataset” (2016).

What follows are molecules tested against Hexose transporter 1 (Plasmodium falciparum) (UniProt O97467) (assay: ST_JUDE_LEISH: Cytotoxicity at 2uM final concentration against transgenic Leishmania Mexicana promastigotes LmPfHT that are glucose transport deficient and complemented with the Plasmodium falciparum hexose transporter. Activity is measured by DNA content using SYBR green in vitro).
Format: functional

Structure (SMILES) | inhibition [%]
CCN1CCN(c2ccc(NC(=O)c3cc4c(C)nn(-c5ccccc5)c4s3)cc2C)CC1 | 3.9
COc1ccc2nccc([C@@H](O)CN3CCC(NC(=O)Cc4ccc(Br)c5ccccc45)CC3)c2c1 | 3.24
COc1cc(Cc2cnc(N)nc2N)cc(OCCCN2C(=O)c3ccccc3C2=O)c1OC | 5.99
Cc1cnc(CN(Cc2ccc(-c3ccc(CNCCc4ccc(S(C)(=O)=O)cc4)cn3)cc2)C(=O)c2nn(-c3ccccc3)nc2C)cn1 | 3.95
OCCN1CCN(Cc2cccc(-c3ccc(-c4nc5cc(C(F)(F)F)ccc5[nH]4)cc3)c2)CC1 | 3.3
Cc1ccccc1C1CCN(C2CCC(NC(=O)/C=C/c3cc(F)cc(F)c3)CC2)CC1 (stereo not given) | -0.51
Cc1c(S(=O)(=O)Nc2ccc3ccn(CCN(C)C)c3c2)sc2ccc(Cl)cc12 | -0.46
CC[C@@H]([C@@H](Cc1cc2ccccc2s1)C(=O)N[C@@H](CCCCNC(=O)OCc1ccccc1)C(=O)Nc1ccccn1)N(O)C=O | 4.31
Nc1nc(N)c2c(ccc3c2ccn3CC2CC2)n1 | 6.17
CC(C)CNCc1ccc(-c2ccccc2CN(C(=O)NCCc2ccccc2)C2CCN(Cc3ccccc3)CC2)cc1 | 1.42
CCc1cccc(OCCCON2C(=N)N=C(N)NC2(C)C)c1 | 9.83
O=C(NCCCCN1CCC2c3cccc(O)c3CCC21)c1ccc(-c2ccccc2)cc1 (stereo not given) | 5.38
Cc1nnc2c(NC(=O)NC3CCCC3)cc3ccc(-c4cccc(CN(C)C)c4)cc3n12 | 2.6
COc1ccccc1C1CCN(C2CCC(NC(=O)c3cc(-c4ccc(Cl)cc4)cs3)CC2)CC1 (stereo not given) | 2.96
CCOc1cc(C2C(C(=O)OC(C)C)=C(C)NC3=C2C(=O)CC(c2ccc(Cl)cc2)C3)ccc1OC(C)=O (stereo not given) | 6.64
COc1cc2nc(N3CCN(C(=O)c4ccco4)CC3)nc(NCc3ccccc3)c2cc1OC | 15.2
O=C(Nc1ccc(Cl)cc1C(=O)Nc1ccncc1)c1ccc(Cl)cc1Cl | 5.88
CC(=O)Nc1ccc(Nc2c3ccccc3nc3ccccc23)cc1 | 7.37
COc1ccccc1CCNc1nc(C)cc(N[C@@H](Cc2ccccc2)C(=O)NCCc2ccccc2)n1 | 7.61
COc1cccc2cc(C(=O)N[C@@H](CC(C)C)C(=O)N[C@H](/C=N/NC(=O)c3ccccc3)Cc3c[nH]cn3)oc12 | 0.99

Structure (SMILES) | inhibition [%]
N=C(N)Nc1ccc(OCCCCCOc2ccc(NC(=N)N)cc2Br)c(Br)c1 | 1.79
COc1cccc2c(NN=Cc3ccccc3Cl)cc(C)nc12 | 63.1
O=C(Nc1cccc(CN2CCN(C(=O)c3cccs3)CC2)c1)c1cccs1 | 2.59
O=C(Nc1ccc(C(=O)Nc2cccc(C3=NCCN3)c2)cc1)Nc1ccc(C2=NCCN2)cc1 | 0.34
CN1CCC(C(=O)Nc2cccc(-c3ccc(-c4nc5cc(C(F)(F)F)ccc5[nH]4)cc3)c2)CC1 | 2.75
CC(=O)N(C)c1cccc(C(=O)Nc2cccc(-c3cccc(-c4nc5cc(C(F)(F)F)ccc5[nH]4)c3)c2)c1 | 12
CN(C)c1ccc(-c2csc(C(=O)NCC3CCN(CCC(C)(C)C)C3)c2)cc1 (stereo not given) | -0.06
COc1cc2nc(N3CCC(CNC(=O)c4ccc(-c5ccc(Cl)cc5)cc4)CC3)nc(N)c2cc1OC | 8.03
CN1CCN(c2ccc(Nc3c4ccccc4nc4ccccc34)cc2)CC1 | 6.39
CCNc1cc(C(=O)N[C@@H](Cc2ccccc2)[C@H](O)CNCCc2ccccc2)cc(N2CCCC2=O)c1 | 1.31
CC=CCON1C(=N)NC(=N)NC1(C)C | 1.47
CC(C)n1nc(C(=O)N2CCN(c3ccccc3)CC2)c2ccccc2c1=O | -0.42
COc1cc(OC)cc(-c2nn(-c3ccc([N+](=O)[O-])cc3C#N)c(=S)n2Cc2ccco2)c1 | -1.55
CCCC(=O)Nc1ccc(OCCCN(Cc2cccc(C(F)(F)F)c2)c2ccc(C#N)c(C(F)(F)F)c2)cc1 | 2.43
Cc1ccccc1CN1CCCN(Cc2ccc(C(=O)Nc3ccc(Cl)cc3)cc2)CC1 | 6.18
CCNc1cc(C(=O)N[C@@H](Cc2cccc(F)c2)[C@H](O)CNC(C)CCCC(C)C)cc(N2CCCCS2(=O)=O)c1 (stereo not given in full) | 2.92
O=C(NCC1CN(Cc2ccc(N3CCCC3)o2)CCCO1)c1ccc2c(c1)OCO2 (stereo not given) | 0.65
COc1ccc(OC)c(Cc2cnc3nc(N)[nH]c(=O)c3c2C)c1 | 4.59
Cc1ccc(F)c(CN2CCC(N3CC(c4ccccc4)(c4ccccc4)OC3=O)CC2)c1Cl | 9.52
CS(=O)(=O)Nc1cccc(-c2cnc3[nH]cc(-c4ccc(C(=O)O)cc4)c3c2)c1 | 0.36

These molecules were tested against Glucose transporter (Leishmania mexicana) (UniProt O61059) (assay: ST_JUDE_LEISH: Cytotoxicity at 2uM final concentration against transgenic Leishmania Mexicana promastigotes LmGT2 that are glucose transport deficient and complemented with the L. Mexicana glucose transporter 2. Activity is measured by DNA content using SYBR green in vitro).
Format: functional

Structure (SMILES) | inhibition [%]
CCN1CCN(c2ccc(NC(=O)c3cc4c(C)nn(-c5ccccc5)c4s3)cc2C)CC1 | -1.39
COc1ccc2nccc([C@@H](O)CN3CCC(NC(=O)Cc4ccc(Br)c5ccccc45)CC3)c2c1 | 1.16
COc1cc(Cc2cnc(N)nc2N)cc(OCCCN2C(=O)c3ccccc3C2=O)c1OC | 6.69
Cc1cnc(CN(Cc2ccc(-c3ccc(CNCCc4ccc(S(C)(=O)=O)cc4)cn3)cc2)C(=O)c2nn(-c3ccccc3)nc2C)cn1 | 4.81
OCCN1CCN(Cc2cccc(-c3ccc(-c4nc5cc(C(F)(F)F)ccc5[nH]4)cc3)c2)CC1 | 2.62
Cc1ccccc1C1CCN(C2CCC(NC(=O)/C=C/c3cc(F)cc(F)c3)CC2)CC1 (stereo not given) | -1.77
Cc1c(S(=O)(=O)Nc2ccc3ccn(CCN(C)C)c3c2)sc2ccc(Cl)cc12 | 1.18
CC[C@@H]([C@@H](Cc1cc2ccccc2s1)C(=O)N[C@@H](CCCCNC(=O)OCc1ccccc1)C(=O)Nc1ccccn1)N(O)C=O | 3.75
Nc1nc(N)c2c(ccc3c2ccn3CC2CC2)n1 | 0.91
CC(C)CNCc1ccc(-c2ccccc2CN(C(=O)NCCc2ccccc2)C2CCN(Cc3ccccc3)CC2)cc1 | -0.19
CCc1cccc(OCCCON2C(=N)N=C(N)NC2(C)C)c1 | 8.16
O=C(NCCCCN1CCC2c3cccc(O)c3CCC21)c1ccc(-c2ccccc2)cc1 (stereo not given) | 3.69
Cc1nnc2c(NC(=O)NC3CCCC3)cc3ccc(-c4cccc(CN(C)C)c4)cc3n12 | 0.64
COc1ccccc1C1CCN(C2CCC(NC(=O)c3cc(-c4ccc(Cl)cc4)cs3)CC2)CC1 (stereo not given) | 0.71
CCOc1cc(C2C(C(=O)OC(C)C)=C(C)NC3=C2C(=O)CC(c2ccc(Cl)cc2)C3)ccc1OC(C)=O (stereo not given) | 6.55
COc1cc2nc(N3CCN(C(=O)c4ccco4)CC3)nc(NCc3ccccc3)c2cc1OC | 11.1
O=C(Nc1ccc(Cl)cc1C(=O)Nc1ccncc1)c1ccc(Cl)cc1Cl | 5.53
CC(=O)Nc1ccc(Nc2c3ccccc3nc3ccccc23)cc1 | 0.02
COc1ccccc1CCNc1nc(C)cc(N[C@@H](Cc2ccccc2)C(=O)NCCc2ccccc2)n1 | 2.86
COc1cccc2cc(C(=O)N[C@@H](CC(C)C)C(=O)N[C@H](/C=N/NC(=O)c3ccccc3)Cc3c[nH]cn3)oc12 | 3.92

Structure (SMILES) | inhibition [%]
N=C(N)Nc1ccc(OCCCCCOc2ccc(NC(=N)N)cc2Br)c(Br)c1 | 0.79
COc1cccc2c(NN=Cc3ccccc3Cl)cc(C)nc12 | 21.7
O=C(Nc1cccc(CN2CCN(C(=O)c3cccs3)CC2)c1)c1cccs1 | 2.26
O=C(Nc1ccc(C(=O)Nc2cccc(C3=NCCN3)c2)cc1)Nc1ccc(C2=NCCN2)cc1 | -0.6
CN1CCC(C(=O)Nc2cccc(-c3ccc(-c4nc5cc(C(F)(F)F)ccc5[nH]4)cc3)c2)CC1 | 3.82
CC(=O)N(C)c1cccc(C(=O)Nc2cccc(-c3cccc(-c4nc5cc(C(F)(F)F)ccc5[nH]4)c3)c2)c1 | 5.52
CN(C)c1ccc(-c2csc(C(=O)NCC3CCN(CCC(C)(C)C)C3)c2)cc1 (stereo not given) | 0.06
COc1cc2nc(N3CCC(CNC(=O)c4ccc(-c5ccc(Cl)cc5)cc4)CC3)nc(N)c2cc1OC | 9.81
CN1CCN(c2ccc(Nc3c4ccccc4nc4ccccc34)cc2)CC1 | 5.74
CCNc1cc(C(=O)N[C@@H](Cc2ccccc2)[C@H](O)CNCCc2ccccc2)cc(N2CCCC2=O)c1 | 0.88
CC=CCON1C(=N)NC(=N)NC1(C)C | 1.8
CC(C)n1nc(C(=O)N2CCN(c3ccccc3)CC2)c2ccccc2c1=O | -0.69
COc1cc(OC)cc(-c2nn(-c3ccc([N+](=O)[O-])cc3C#N)c(=S)n2Cc2ccco2)c1 | 4.15
CCCC(=O)Nc1ccc(OCCCN(Cc2cccc(C(F)(F)F)c2)c2ccc(C#N)c(C(F)(F)F)c2)cc1 | 1.64
Cc1ccccc1CN1CCCN(Cc2ccc(C(=O)Nc3ccc(Cl)cc3)cc2)CC1 | 6.4
CCNc1cc(C(=O)N[C@@H](Cc2cccc(F)c2)[C@H](O)CNC(C)CCCC(C)C)cc(N2CCCCS2(=O)=O)c1 (stereo not given in full) | 1.42
O=C(NCC1CN(Cc2ccc(N3CCCC3)o2)CCCO1)c1ccc2c(c1)OCO2 (stereo not given) | 2.95
COc1ccc(OC)c(Cc2cnc3nc(N)[nH]c(=O)c3c2C)c1 | 5.15
Cc1ccc(F)c(CN2CCC(N3CC(c4ccccc4)(c4ccccc4)OC3=O)CC2)c1Cl | 9.68
CS(=O)(=O)Nc1cccc(-c2cnc3[nH]cc(-c4ccc(C(=O)O)cc4)c3c2)c1 | 3.74
